Experimental data from PubChem BioAssay (NCI).
Compounds without any hit were thinned out: in the full panel of roughly 83,000, 20% have a hit.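 Growth was measured after 48 h exposure to one concentration of compound in 96-well plates. Values under 10 count as active.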 Calls of active or inactive are those of the source.

Tests used:
Assay in all cases: NCI-60 one-dose screen, 48 h (100 = growth as untreated, 0 = no growth, -100 = all killed)
HCT-15 colon = conditions: 10 µM unless noted
HT29 colon = conditions: 10 µM unless noted
SNB-75 CNS = conditions: 10 µM unless noted
SNB-19 CNS = conditions: 10 µM unless noted
U251 CNS = conditions: 10 µM unless noted
PC-3 prostate = conditions: 10 µM unless noted
SK-MEL-5 melanoma = conditions: 10 µM unless noted
UACC-62 melanoma = conditions: 10 µM unless noted
LOX IMVI melanoma = conditions: 10 µM unless noted
SK-MEL-28 melanoma = conditions: 10 µM unless noted
SK-MEL-2 melanoma = conditions: 10 µM unless noted
EKVX NSCLC = conditions: 10 µM unless noted
SN12C renal = conditions: 10 µM unless noted
UO-31 renal = conditions: 10 µM unless noted
TK-10 renal = conditions: 10 µM unless noted
ACHN renal = conditions: 10 µM unless noted
CAKI-1 renal = conditions: 10 µM
A498 renal = conditions: 10 µM unless noted
CCRF-CEM leukemia = conditions: 10 µM unless noted
MOLT-4 leukemia = conditions: 10 µM unless noted

Measured: growth

C#C[C@]1(O)CC[C@H]2[C@@H]3CC=C4c5sc(Nc6cc(OC)ccc6OC)nc5CC[C@]4(C)[C@H]3CC[C@@]21C
inactive: HCT-15 colon 10.3% | HT29 colon 21.1% | SNB-19 CNS 38.3% | U251 CNS 26.1% | PC-3 prostate 18.9% | SK-MEL-2 melanoma 31.8% | EKVX NSCLC 42.9% | SN12C renal 49% | UO-31 renal 12.8% | TK-10 renal 84.7% | ACHN renal 36.5% | CAKI-1 renal 28% | CCRF-CEM leukemia 13.9%
active: SNB-75 CNS 2.31% | SK-MEL-5 melanoma 6.5% | UACC-62 melanoma -14% | LOX IMVI melanoma 5.19% | SK-MEL-28 melanoma -46.6% | A498 renal -28.3% | MOLT-4 leukemia -5.93%

COc1ccc(S(=O)(=O)n2cc(C=O)c3ccccc32)c(OC)c1
inactive: HCT-15 colon 40% | HT29 colon 107% | SNB-75 CNS 75.3% | SNB-19 CNS 85% | U251 CNS 52.8% | PC-3 prostate 66.3% | SK-MEL-5 melanoma 67.3% | UACC-62 melanoma 63.1% | LOX IMVI melanoma 64.3% | SK-MEL-28 melanoma 83.8% | SK-MEL-2 melanoma 96.1% | EKVX NSCLC 91.4% | SN12C renal 85.2% | UO-31 renal 52.4% | TK-10 renal 106% | ACHN renal 85.6% | CAKI-1 renal 52.5% | A498 renal 92.4% | CCRF-CEM leukemia 33.5% | MOLT-4 leukemia 29.2%

O=C(Nc1ccc(F)cc1)c1cc(-c2ccc(F)cc2F)ccc1O
inactive: HCT-15 colon 11.4% | HT29 colon 101% | SK-MEL-28 melanoma 21.9% | EKVX NSCLC 30.5% | TK-10 renal 13.1% | CCRF-CEM leukemia 17.8% | MOLT-4 leukemia 13.9%
active: SNB-75 CNS 7.01% | SNB-19 CNS 8.06% | U251 CNS 6.63% | PC-3 prostate 5.81% | SK-MEL-5 melanoma -63.9% | UACC-62 melanoma 5.12% | LOX IMVI melanoma 4.96% | SK-MEL-2 melanoma -8.37% | SN12C renal 3.57% | UO-31 renal -8.25% | ACHN renal 9.87% | CAKI-1 renal -0.83% | A498 renal -28.7%

CCNCc1c(-c2cccc(OC(F)(F)F)c2)[nH]c2ccc(N3CCCC3)cc2c1=O
inactive: SNB-19 CNS 19.8% | U251 CNS 20% | PC-3 prostate 14.6% | SK-MEL-5 melanoma 15.5% | UACC-62 melanoma 30.3% | LOX IMVI melanoma 21.9% | SK-MEL-28 melanoma 48% | SK-MEL-2 melanoma 42.3% | EKVX NSCLC 88.1% | SN12C renal 28.2% | UO-31 renal 31.9% | TK-10 renal 90.5% | ACHN renal 34.4% | MOLT-4 leukemia 18.4%
active: HCT-15 colon 9.2% | HT29 colon 7.01% | SNB-75 CNS -5.02% | CAKI-1 renal -9.12% | A498 renal -13.6% | CCRF-CEM leukemia 7.62%

CC(C)Sc1nc(NC2CC2)c(C#N)c(-c2ccccc2)n1
inactive: HCT-15 colon 92.4% | HT29 colon 91.1% | SNB-75 CNS 34.7% | SNB-19 CNS 90% | U251 CNS 85.1% | PC-3 prostate 92.5% | SK-MEL-5 melanoma 100% | UACC-62 melanoma 87.6% | LOX IMVI melanoma 67.9% | SK-MEL-28 melanoma 98.7% | SK-MEL-2 melanoma 124% | EKVX NSCLC 101% | SN12C renal 57.8% | UO-31 renal 48.5% | TK-10 renal 123% | ACHN renal 29.1% | CAKI-1 renal 68% | A498 renal 64.5% | CCRF-CEM leukemia 85.1% | MOLT-4 leukemia 92.6%

COc1ccc(NS(=O)(=O)c2ccc(-c3cnc(C4CC4)o3)cc2)cc1Cl
inactive: HCT-15 colon 29.3% | HT29 colon 10.6% | SNB-19 CNS 43.8% | U251 CNS 36% | PC-3 prostate 25.2% | SK-MEL-5 melanoma 18.1% | UACC-62 melanoma 34.1% | LOX IMVI melanoma 39.5% | SK-MEL-28 melanoma 66.9% | SK-MEL-2 melanoma 49.9% | EKVX NSCLC 38.2% | SN12C renal 50.4% | UO-31 renal 51.8% | TK-10 renal 69% | ACHN renal 46.1% | A498 renal 13.1% | CCRF-CEM leukemia 17.2% | MOLT-4 leukemia 32.4%
active: SNB-75 CNS -2.75% | CAKI-1 renal -22.9%

CC(C)(C)OC(=O)N1CCN(S(=O)(=O)/N=C2\NC(=O)NC2=C(Cl)Cl)CC1
inactive: HCT-15 colon 10.9% | HT29 colon 106% | SNB-75 CNS 99.9% | SNB-19 CNS 81.1% | U251 CNS 90.6% | PC-3 prostate 97.5% | SK-MEL-5 melanoma 95.9% | UACC-62 melanoma 96.3% | LOX IMVI melanoma 64.3% | SK-MEL-28 melanoma 85.7% | SK-MEL-2 melanoma 88.9% | EKVX NSCLC 90.8% | SN12C renal 91.7% | UO-31 renal 91.6% | TK-10 renal 124% | ACHN renal 99.5% | CAKI-1 renal 98.8% | A498 renal 83.7% | CCRF-CEM leukemia 29.4% | MOLT-4 leukemia 89%

COc1cc(/C=N/Nc2ccnc3cc(Cl)ccc23)cc(OC)c1O
active: HCT-15 colon -58.9% | HT29 colon 8.25% | SNB-75 CNS -81.5% | SNB-19 CNS -24.5% | U251 CNS -87.1% | PC-3 prostate -61.1% | SK-MEL-5 melanoma -92.7% | LOX IMVI melanoma -96.2% | EKVX NSCLC -71.8% | SN12C renal -64.7% | UO-31 renal -96.4% | TK-10 renal -69.6% | ACHN renal -98.2% | CAKI-1 renal -93% | CCRF-CEM leukemia 9.72% | MOLT-4 leukemia -13%
inactive: UACC-62 melanoma 101% | SK-MEL-28 melanoma 98.4% | SK-MEL-2 melanoma 119% | A498 renal 99.5%

COc1ccc(/C=N/Nc2nc(N/N=C/c3ccc(OC)cc3O)nc(N3CCOCC3)n2)c(O)c1
active: HCT-15 colon 3.39%
inactive: HT29 colon 56.4% | SNB-75 CNS 74.4% | SNB-19 CNS 69.4% | U251 CNS 45.6% | PC-3 prostate 35.8% | SK-MEL-5 melanoma 40.6% | UACC-62 melanoma 69.3% | LOX IMVI melanoma 45.4% | SK-MEL-28 melanoma 37.4% | SK-MEL-2 melanoma 82.6% | EKVX NSCLC 46.6% | SN12C renal 75.1% | UO-31 renal 11.2% | TK-10 renal 78.1% | ACHN renal 27.9% | CAKI-1 renal 37.9% | A498 renal 66.8% | CCRF-CEM leukemia 27.1% | MOLT-4 leukemia 35.3%

COc1ccc(OC)c(NC2=C(Cl)C(=O)C(C)=C(C)C2=O)c1
inactive: HCT-15 colon 94.7% | HT29 colon 105% | SNB-75 CNS 71.7% | SNB-19 CNS 95.3% | U251 CNS 94.1% | PC-3 prostate 77.6% | SK-MEL-5 melanoma 89.6% | UACC-62 melanoma 93.8% | LOX IMVI melanoma 89.1% | SK-MEL-28 melanoma 108% | SK-MEL-2 melanoma 95.7% | EKVX NSCLC 77.4% | SN12C renal 92.8% | UO-31 renal 92.4% | TK-10 renal 172% | ACHN renal 100% | CAKI-1 renal 94% | A498 renal 91.6% | CCRF-CEM leukemia 12.9% | MOLT-4 leukemia 36%

Cn1c(SC(C(=O)Nc2ccc(F)cc2)c2ccccc2)nc2ccccc2c1=O (stereo not given)
inactive: HCT-15 colon 102% | HT29 colon 107% | SNB-75 CNS 91.3% | SNB-19 CNS 98.9% | U251 CNS 103% | PC-3 prostate 95.8% | SK-MEL-5 melanoma 104% | UACC-62 melanoma 95.2% | LOX IMVI melanoma 102% | SK-MEL-28 melanoma 114% | SK-MEL-2 melanoma 104% | EKVX NSCLC 100% | SN12C renal 99.1% | UO-31 renal 88.1% | TK-10 renal 99.1% | ACHN renal 109% | CAKI-1 renal 99.3% | A498 renal 98.8% | CCRF-CEM leukemia 102% | MOLT-4 leukemia 101%

Cc1ccc(/C=C/CC(=O)Nc2ccc(C(=O)Nc3ccc(F)cc3N)nc2)cn1
active: TK-10 renal 6.58% | A498 renal -3.27%
inactive: HCT-15 colon 52.3% | HT29 colon 15.9% | SNB-75 CNS 36.7% | SNB-19 CNS 60% | U251 CNS 44.9% | PC-3 prostate 42.9% | SK-MEL-5 melanoma 20.9% | UACC-62 melanoma 21.8% | LOX IMVI melanoma 24.3% | SK-MEL-28 melanoma 25.3% | SK-MEL-2 melanoma 31.3% | EKVX NSCLC 49.8% | SN12C renal 57.6% | UO-31 renal 25.3% | ACHN renal 31.6% | CAKI-1 renal 26.4% | CCRF-CEM leukemia 17.8% | MOLT-4 leukemia 18.1%

COc1ccc(-c2nn(-c3ccccc3)cc2/C=C/C(=O)c2ccc(NC(=O)CCCCCCC(=O)NO)cc2)cc1
inactive: HCT-15 colon 80.5% | HT29 colon 94.4% | SNB-75 CNS 96.6% | SNB-19 CNS 106% | U251 CNS 106% | PC-3 prostate 95.8% | SK-MEL-5 melanoma 101% | UACC-62 melanoma 94.9% | LOX IMVI melanoma 90.4% | SK-MEL-28 melanoma 113% | SK-MEL-2 melanoma 109% | EKVX NSCLC 97.2% | SN12C renal 92.7% | UO-31 renal 93.7% | TK-10 renal 107% | ACHN renal 111% | CAKI-1 renal 81.9% | A498 renal 68.4% | CCRF-CEM leukemia 92.5% | MOLT-4 leukemia 70.3%

NS(=O)(=O)Oc1ccc2nc(Nc3ccc(F)c(F)c3)ccc2c1
inactive: HCT-15 colon 69.6% | HT29 colon 97.3% | SNB-75 CNS 81.3% | SNB-19 CNS 102% | U251 CNS 91.9% | PC-3 prostate 90.6% | SK-MEL-5 melanoma 98.7% | UACC-62 melanoma 85.5% | LOX IMVI melanoma 85.3% | SK-MEL-28 melanoma 98.5% | SK-MEL-2 melanoma 116% | EKVX NSCLC 93.4% | SN12C renal 88% | UO-31 renal 73.3% | TK-10 renal 118% | ACHN renal 85.8% | CAKI-1 renal 76.7% | A498 renal 74.5% | CCRF-CEM leukemia 67.8% | MOLT-4 leukemia 67%
